In PubChem BioAssay (Tox21):
Records with an inconclusive call do not appear. Calls of active or inactive are those of the source. Unless noted, calls follow the shape of the dose curve; as a rule, active = well fitted curve in the direction sought with a large enough effect in the repeat runs; inconclusive = weak or mixed curves; inactive = no such curve, though single readings can be large; an effect the other way counts as inactive or inconclusive.

What was measured:
[1] = qHTS assay to identify small molecule agonists of the hypoxia (HIF-1) signaling pathway (AID 1224846; active = well fitted activation curve with a large enough effect in the signal ratio in the repeat runs, not every such curve was filed as active; the % refers to the signal ratio)
Method in brief: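 Compounds added to ME-180 cells carrying hypoxia-response-element beta-lactamase reporter (0.5% dialyzed FBS, 5 h preplating), 17 h at 37C; agonist activity detected by CCF4-AM B/G FRET read-out.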

[2] = qHTS assay to identify small molecule agonists of H2AX - cell viability counter screen (AID 1224847; calls by dose curve; also: nearly all actives have a fitted effect of over 30% in size; also: potency is read from the fitted curve at half-maximal effect)
Method in brief: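 After overnight plating of 1000 CHO-K1 cells per well, a 15-concentration compound series was applied for 3 hr at 37C. Luminescence from CellTiter-Glo, read following 30 min at room temperature, reflected cell viability.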

[3] = qHTS assay to identify small molecule antagonists of the estrogen related receptor (ERR) signaling pathway from Tox21 library (AID 1224848); also: nearly all actives have a fitted effect of over 50% in size; also: potency is read from the fitted curve at half-maximal effect
Method in brief: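 Compounds dissolved in DMSO are pin-transferred onto ERR reporter cells (2,000 per well) that have settled for 6 h at 37 C. Plates then incubate 18 h at 37 C before ONE-Glo luciferase reagent and a luminescence read 30 min later.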

[4] = qHTS RealTime-Glo MT Cell Viability Assay in HepG2 cells - 24 hour (AID 1224867); also: nearly all actives have a fitted effect of over 50% in size; also: potency is read from the fitted curve at half-maximal effect
Method in brief: (§1)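 Cell number in HepG2 cultures estimated from NanoLuc luminescence generated by metabolic reduction of a prosubstrate by living cells. The homogeneous, nonlytic format allowed repeated reads at 0, 8, 16, 24, 32 and 40 h of compound exposure.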

[5] = qHTS RealTime-Glo MT Cell Viability Assay in HEK293 cells - 32 hour (AID 1224868); also: nearly all actives have a fitted effect of over 50% in size; also: potency is read from the fitted curve at half-maximal effect
Method in brief: (§2)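 Homogeneous bioluminescent viability format in HEK293 cells (600 cells/well). Following 5 h at 37 C/5% CO2, 23 nL compound was pintooled; the signal was measured repeatedly during 40 h incubation.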

[6] = A CellTox Green Cytotoxicity Assay to monitor cytotoxicity in HEK293 cells - 0 hour (AID 1224869); also: nearly all actives have a fitted effect of over 50% in size
Method in brief: (§3)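 Fluorescence from a DNA-binding dye excluded by viable cells was measured repeatedly in the same HEK293 wells (600 cells/well) during continuous compound exposure at 37 C. Each assay gives one read point: 0, 8, 16, 24, 32 or 40 h.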

[7] = qHTS RealTime-Glo MT Cell Viability Assay in HepG2 cells - 40 hour (AID 1224870); also: nearly all actives have a fitted effect of over 50% in size
Method in brief: (§4)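 HepG2 cells (600/well) mixed with RealTime-Glo MT reagent, settled 5 h at 37 C/5% CO2 before compound addition. Nonlytic NanoLuc luminescence from viable-cell prosubstrate reduction read repeatedly during 40 h treatment at 37 C.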

[8] = A CellTox Green Cytotoxicity Assay to monitor cytotoxicity in HEK293 cells - 40 hour (AID 1224871); also: nearly all actives have a fitted effect of over 45% in size
Method in brief: as §3

[9] = qHTS RealTime-Glo MT Cell Viability Assay in HEK293 cells - 16 hour (AID 1224872); also: nearly all actives have a fitted effect of over 50% in size; also: potency is read from the fitted curve at half-maximal effect
Method in brief: as §2

[10] = qHTS RealTime-Glo MT Cell Viability Assay in HepG2 cells - 8 hour (AID 1224873); also: nearly all actives have a fitted effect of over 55% in size
Method in brief: as §4

[11] = qHTS RealTime-Glo MT Cell Viability Assay in HEK293 cells - 40 hour (AID 1224874); settings: RealTime-Glo luminescence; max response: stronger effect = lower value; also: nearly all actives have a fitted effect of over 50% in size; also: potency is read from the fitted curve at half-maximal effect
Method in brief: (§5)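 Luminescence, which tracks viable cell number through reduction of the prosubstrate to a NanoLuc substrate, was read over continuous 37 C culture. Cells (600/well) were premixed with reagent and rested 5 h before 23 nL of compound in DMSO was pinned.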

[12] = A CellTox Green Cytotoxicity Assay to monitor cytotoxicity in HEK293 cells - 24 hour (AID 1224875); also: nearly all actives have a fitted effect of over 45% in size
Method in brief: as §3

[13] = A CellTox Green Cytotoxicity Assay to monitor cytotoxicity in HepG2 cells - 16 hour (AID 1224876); also: nearly all actives have a fitted effect of over 45% in size; also: potency is read from the fitted curve at half-maximal effect
Method in brief: (§6)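 Real-time cytotoxicity: fluorescence of a cell-impermeant cyanine dye binding DNA of dead HepG2 cells, measured repeatedly (0–40 h) during compound exposure at 37 C. Cells seeded 600/well with reagent, dosed after 5 h.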

[14] = A CellTox Green Cytotoxicity Assay to monitor cytotoxicity in HepG2 cells - 24 hour (AID 1224878); also: nearly all actives have a fitted effect of over 45% in size; also: potency is read from the fitted curve at half-maximal effect
Method in brief: as §6

[15] = A CellTox Green Cytotoxicity Assay to monitor cytotoxicity in HepG2 cells - 40 hour (AID 1224879); also: nearly all actives have a fitted effect of over 40% in size; also: potency is read from the fitted curve at half-maximal effect
Method in brief: as §6

[16] = qHTS RealTime-Glo MT Cell Viability Assay in HEK293 cells - 0 hour (AID 1224880)
Method in brief: as §5

[17] = A CellTox Green Cytotoxicity Assay to monitor cytotoxicity in HEK293 cells - 32 hour (AID 1224881); also: nearly all actives have a fitted effect of over 40% in size
Method in brief: as §3

[18] = A CellTox Green Cytotoxicity Assay to monitor cytotoxicity in HepG2 cells - 0 hour (AID 1224882); also: nearly all actives have a fitted effect of over 35% in size
Method in brief: as §6

[19] = qHTS RealTime-Glo MT Cell Viability Assay in HepG2 cells - 32 hour (AID 1224877); also: nearly all actives have a fitted effect of over 55% in size
Method in brief: as §1

[20] = qHTS assay to identify small molecule agonists of the estrogen related receptor (ERR) signaling pathway from Tox21 library (AID 1224849; calls by dose curve; also: nearly all actives have a fitted effect of over 15% in size); settings: ERR reporter cell line, ONE-Glo luciferase, 18 h; at 92.4 µM (top of the series) unless noted
Method in brief: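 Luminescent agonist read-out (One-Glo, 30-minute room-temperature incubation) following 18-hour compound treatment at 37 C of the ERR cell line, which had been plated 6 hours before dosing.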
% is scaled to controls: 0 for no effect and ±100 for the full control effect.

COC(=O)CC(C)CCC=C(C)C (centres undefined)
inactive: outcome [1] | Potency [2] | Potency [3] | Potency [4] | Potency [5] | Potency [6] | Potency [7] | Potency [8] | Potency [9] | Potency [10] | max response [11] 7.75% | Potency [12] | Potency [13] | Potency [14] | Potency [15] | Potency [16] | Potency [17] | Potency [18]

Cc1c(C(=O)O)cccc1[N+](=O)[O-]
inactive: outcome [1] | Potency [2] | Potency [4] | Potency [5] | Potency [6] | Potency [7] | Potency [8] | Potency [9] | Potency [10] | max response [11] -5.1% | Potency [12] | Potency [13] | Potency [19] | Potency [14] | Potency [15] | Potency [16] | Potency [17] | Potency [18]

CCCCCCCC(C)=O
inactive: outcome [1] | Potency [2] | Potency [4] | Potency [5] | Potency [6] | Potency [7] | Potency [8] | Potency [9] | Potency [10] | max response [11] 0.179% | Potency [12] | Potency [13] | Potency [19] | Potency [14] | Potency [15] | Potency [16] | Potency [17] | Potency [18]

CCCCCCCCCC(=O)N(C)C
inactive: outcome [1] | Potency [2] | Potency [3] | Potency [4] | Potency [5] | Potency [7] | Potency [9] | Potency [10] | Potency [13] | Potency [14] | Potency [15] | Potency [16] | Potency [18]

c1cc[nH]c1
inactive: outcome [1] | Potency [2] | Potency [3] | Potency [4] | Potency [5] | Potency [7] | Potency [8] | Potency [9] | Potency [10] | max response [11] 10.9% | Potency [12] | Potency [13] | Potency [14] | Potency [16] | Potency [17] | Potency [18]

O=C[C@H](O)[C@H](O)[C@H](O)CO
inactive: outcome [1] | Potency [2] | Potency [4] | Potency [5] | Potency [6] | Potency [7] | Potency [8] | Potency [9] | Potency [10] | max response [11] 0.822% | Potency [12] | Potency [13] | Potency [19] | Potency [14] | Potency [15] | Potency [16] | Potency [17] | Potency [18]

COc1ccccc1OCCNCC(O)COc1cccc2[nH]c3ccccc3c12 (centres undefined)
active: Potency [2] 49.2 µM | Potency [3] 26.6 µM | Potency [4] 21.3 µM | Potency [5] 16.9 µM | Potency [9] 16.9 µM | Potency [11] 10.7 µM | Potency [13] 23.9 µM | Potency [14] 26.8 µM | Potency [15] 23.9 µM
inactive: outcome [1] | Potency [6] | Potency [12] | Potency [16] | Potency [18]

CCCCOCC
inactive: outcome [1] | Potency [2] | Potency [3] | Potency [4] | Potency [6] | Potency [7] | Potency [8] | Potency [10] | Potency [12] | Potency [13] | Potency [19] | Potency [14] | Potency [15] | Potency [17] | Potency [18]

CN1CN(C)CN(C)C1
inactive: outcome [1] | Potency [2] | Potency [3] | activity change, positive = activation [20] 7.33% | Potency [4] | Potency [5] | Potency [7] | Potency [8] | Potency [9] | Potency [10] | max response [11] -12.7% | Potency [12] | Potency [13] | Potency [19] | Potency [14] | Potency [15] | Potency [16] | Potency [17]

CCCCCCC(C)OC(=O)COc1nc(F)c(Cl)c(N)c1Cl (centres undefined)
inactive: outcome [1] | activity change, positive = activation [20] -16.7% | Potency [4] | Potency [5] | Potency [6] | Potency [7] | Potency [8] | Potency [9] | Potency [10] | max response [11] -20.4% | Potency [12] | Potency [19] | Potency [16] | Potency [18]
active: Potency [2] 113 µM

Cc1cccc(Br)c1
inactive: outcome [1] | Potency [2] | Potency [4] | Potency [5] | Potency [6] | Potency [7] | Potency [8] | Potency [9] | Potency [10] | max response [11] 0.0661% | Potency [12] | Potency [13] | Potency [19] | Potency [14] | Potency [15] | Potency [16] | Potency [17] | Potency [18]

Clc1cc(Cl)c(-c2c(Cl)c(Cl)cc(Cl)c2Cl)cc1Cl
inactive: outcome [1] | Potency [2] | Potency [3] | Potency [4] | Potency [6] | Potency [8] | Potency [9] | Potency [10] | Potency [12] | Potency [19] | Potency [14] | Potency [15] | Potency [16] | Potency [17] | Potency [18]

CC1CCCCN1CCCOC(=O)c1ccc(OC2CCCCC2)cc1 (centres undefined)
inactive: outcome [1] | Potency [2] | Potency [6] | Potency [10] | Potency [16]
active: Potency [3] 11.9 µM | Potency [5] 21.3 µM | Potency [9] 15.1 µM | Potency [14] 26.8 µM | Potency [15] 26.8 µM

NC(=O)c1ccccc1N
inactive: outcome [1] | Potency [2] | Potency [3] | activity change, positive = activation [20] -2.02% | Potency [4] | Potency [5] | Potency [6] | Potency [8] | Potency [9] | Potency [10] | Potency [12] | Potency [13] | Potency [19] | Potency [14] | Potency [15] | Potency [16] | Potency [17] | Potency [18]

CC[N+](CC)(CC)Cc1ccccc1
inactive: outcome [1] | Potency [2] | Potency [3] | Potency [4] | Potency [5] | Potency [6] | Potency [7] | Potency [8] | Potency [9] | Potency [10] | Potency [12] | Potency [13] | Potency [19] | Potency [14] | Potency [15] | Potency [16] | Potency [17] | Potency [18]

O=Cc1ccc(F)cc1
inactive: outcome [1] | Potency [2] | Potency [4] | Potency [5] | Potency [6] | Potency [7] | Potency [8] | Potency [9] | Potency [10] | max response [11] 3.4% | Potency [12] | Potency [13] | Potency [19] | Potency [14] | Potency [15] | Potency [16] | Potency [17]
